The campaign covered roughly 5,500 compounds. About 2,000 (36%) were called active. Roughly 18% stayed inconclusive and do not appear here. Rule as the data show it: active = normalized growth mostly below about 0.91 (no sharp cut-off); inconclusive = no clear call, values can overlap the other calls; inactive = mostly above about 0.92. Some of the results follow.
Assay: chemical genetic growth profiling, strain panel (AID 1159580);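 also: tested at 20 µM; growth read once vehicle control cultures reached saturation at 30 °C; 1 = growth at the plate median or of vehicle wells; lower values mean less growth of the strain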
Conditions: growth OD

Measured: normalized growth

C=CCSCC1Nc2cc(Cl)c(S(N)(=O)=O)cc2S(=O)(=O)N1 (configuration not stated)
inactive: S. cerevisiae deletion strains, locus YJR075W, strain HOC1, stronger effect = lower value 1.01 | S. cerevisiae deletion strains, locus YKL009W, strain mrt4, stronger effect = lower value 1.02 | S. cerevisiae deletion strains, locus YKL068W, stronger effect = lower value 1.02 | S. cerevisiae deletion strains, locus YKL085W, strain MDH1 (second series), stronger effect = lower value 1 | S. cerevisiae deletion strains, locus YKL085W, strain MDH1, stronger effect = lower value 1 | S. cerevisiae deletion strains, locus YKL160W, strain elf1, stronger effect = lower value 0.994 | S. cerevisiae deletion strains, locus YKL190W, strain CNB1, stronger effect = lower value 1.01 | S. cerevisiae deletion strains, locus YKR001C, strain vps1, stronger effect = lower value 1.02 | S. cerevisiae deletion strains, locus YKR026C, strain gcn3, stronger effect = lower value 1 | S. cerevisiae deletion strains, locus YKR091W, strain srl3, stronger effect = lower value 1 | S. cerevisiae deletion strains, locus YLL001W, strain dnm1, stronger effect = lower value 0.997 | S. cerevisiae deletion strains, locus YLL026W, stronger effect = lower value 0.998 | S. cerevisiae deletion strains, locus YLL041C, strain sdh2, stronger effect = lower value 1 | S. cerevisiae deletion strains, locus YLR027C, strain aat2, stronger effect = lower value 0.996 | S. cerevisiae deletion strains, locus YLR039C, strain RIC1, stronger effect = lower value 1.02 | S. cerevisiae deletion strains, locus YLR058C, strain SHM2, stronger effect = lower value 1.01 | S. cerevisiae deletion strains, locus YLR102C, strain apc9, stronger effect = lower value 1.04 | S. cerevisiae deletion strains, locus YLR113W, strain HOG1, stronger effect = lower value 1.06 | S. cerevisiae deletion strains, locus YLR221C, strain rsa3, stronger effect = lower value 0.988 | S. cerevisiae deletion strains, locus YLR258W, strain gsy2, stronger effect = lower value 0.998 | S. cerevisiae deletion strains, locus YLR262C, strain YPT6 (second series), stronger effect = lower value 0.989 | S. cerevisiae deletion strains, locus YLR262C, strain YPT6, stronger effect = lower value 1.04 | S. cerevisiae deletion strains, locus YLR268W, strain sec22, stronger effect = lower value 1.02 | S. cerevisiae deletion strains, locus YLR320W, strain mms22, stronger effect = lower value 0.985 | S. cerevisiae deletion strains, locus YLR330W, strain CHS5, stronger effect = lower value 1.01 | S. cerevisiae deletion strains, locus YLR342W, strain FKS1 (second series), stronger effect = lower value 0.996 | S. cerevisiae deletion strains, locus YLR342W, strain FKS1, stronger effect = lower value 1.01 | S. cerevisiae deletion strains, locus YLR357W, strain rsc2, stronger effect = lower value 0.991 | S. cerevisiae deletion strains, locus YLR370C, strain arc18, stronger effect = lower value 1 | S. cerevisiae deletion strains, locus YLR371W, strain rom2, stronger effect = lower value 1.02 | S. cerevisiae deletion strains, locus YLR384C, strain iki3, stronger effect = lower value 1 | S. cerevisiae deletion strains, locus YLR418C, strain cdc73, stronger effect = lower value 1.04 | S. cerevisiae deletion strains, locus YML016C, strain PPZ1, stronger effect = lower value 1.01 | S. cerevisiae deletion strains, locus YML032C, strain rad52, stronger effect = lower value 1.03 | S. cerevisiae deletion strains, locus YML120C, strain ndi1, stronger effect = lower value 1 | S. cerevisiae deletion strains, locus YML124C, strain tub3, stronger effect = lower value 1.02 | S. cerevisiae deletion strains, locus YMR058W, strain fet3, stronger effect = lower value 0.998 | S. cerevisiae deletion strains, locus YMR078C, strain ctf18, stronger effect = lower value 1.03 | S. cerevisiae deletion strains, locus YMR125W, strain sto1, stronger effect = lower value 0.998 | S. cerevisiae deletion strains, locus YMR129W, stronger effect = lower value 1 | S. cerevisiae deletion strains, locus YMR205C, strain PFK2, stronger effect = lower value 0.995 | S. cerevisiae deletion strains, locus YMR223W, strain ubp8, stronger effect = lower value 1.02 | S. cerevisiae deletion strains, locus YMR231W, strain pep5, stronger effect = lower value 1 | S. cerevisiae deletion strains, locus YMR263W, strain SAP30, stronger effect = lower value 1.02 | S. cerevisiae deletion strains, locus YMR307W, strain GAS1, stronger effect = lower value 1.1 | S. cerevisiae deletion strains, locus YNL067W, strain RPL9B, stronger effect = lower value 1.01 | S. cerevisiae deletion strains, locus YNL071W, strain lat1, stronger effect = lower value 0.999 | S. cerevisiae deletion strains, locus YNL128W, strain TEP1, stronger effect = lower value 1.01 | S. cerevisiae deletion strains, locus YNL153C, strain GIM3, stronger effect = lower value 1.01 | S. cerevisiae deletion strains, locus YNL183C, strain NPR1, stronger effect = lower value 0.977 | S. cerevisiae deletion strains, locus YNL209W, strain ssb2, stronger effect = lower value 0.999 | S. cerevisiae deletion strains, locus YNL233W, strain BNI4, stronger effect = lower value 0.998 | S. cerevisiae deletion strains, locus YNL248C, strain rpa49, stronger effect = lower value 0.989 | S. cerevisiae deletion strains, locus YNL250W, strain rad50, stronger effect = lower value 1.03 | S. cerevisiae deletion strains, locus YNL271C, strain bni1, stronger effect = lower value 1.03 | S. cerevisiae deletion strains, locus YNL298W, strain CLA4, stronger effect = lower value 1.04 | S. cerevisiae deletion strains, locus YNL307C, strain MCK1, stronger effect = lower value 1.01 | S. cerevisiae deletion strains, locus YNL322C, strain KRE1 (second series), stronger effect = lower value 0.995 | S. cerevisiae deletion strains, locus YNL322C, strain KRE1, stronger effect = lower value 1.01 | S. cerevisiae deletion strains, locus YNR049C, strain mso1, stronger effect = lower value 0.998 | S. cerevisiae deletion strains, locus YNR052C, strain pop2, stronger effect = lower value 1.03 | S. cerevisiae deletion strains, locus YOL006C, strain TOP1, stronger effect = lower value 1.03 | S. cerevisiae deletion strains, locus YOL012C, strain htz1 1.06 | S. cerevisiae deletion strains, locus YOL147C, strain pex11, stronger effect = lower value 1.02 | S. cerevisiae deletion strains, locus YOR001W, strain rrp6, stronger effect = lower value 0.977 | S. cerevisiae deletion strains, locus YOR061W, strain CKA2, stronger effect = lower value 1.01 | S. cerevisiae deletion strains, locus YOR069W, strain VPS5, stronger effect = lower value 1.01 | S. cerevisiae deletion strains, locus YOR070C, strain gyp1, stronger effect = lower value 1 | S. cerevisiae deletion strains, locus YOR080W, strain dia2, stronger effect = lower value 1 | S. cerevisiae deletion strains, locus YOR083W, strain WHI5, stronger effect = lower value 0.999 | S. cerevisiae deletion strains, locus YOR106W, strain vam3, stronger effect = lower value 0.985 | S. cerevisiae deletion strains, locus YOR136W, strain idh2, stronger effect = lower value 1.03 | S. cerevisiae deletion strains, locus YOR144C, strain elg1, stronger effect = lower value 1.02 | S. cerevisiae deletion strains, locus YOR184W, strain ser1, stronger effect = lower value 1.03 | S. cerevisiae deletion strains, locus YOR231W, strain MKK1, stronger effect = lower value 1.03 | S. cerevisiae deletion strains, locus YOR265W, strain rbl2, stronger effect = lower value 1.03 | S. cerevisiae deletion strains, locus YOR270C, strain vph1, stronger effect = lower value 0.974 | S. cerevisiae deletion strains, locus YOR290C, strain snf2, stronger effect = lower value 0.987 | S. cerevisiae deletion strains, locus YOR316C, strain cot1, stronger effect = lower value 1.03 | S. cerevisiae deletion strains, locus YPL051W, strain arl3, stronger effect = lower value 1 | S. cerevisiae deletion strains, locus YPL055C, strain LGE1, stronger effect = lower value 1.02 | S. cerevisiae deletion strains, locus YPL078C, strain atp4, stronger effect = lower value 0.989 | S. cerevisiae deletion strains, locus YPL106C, strain sse1, stronger effect = lower value 1.04 | S. cerevisiae deletion strains, locus YPL240C, strain hsp82, stronger effect = lower value 1.01 | S. cerevisiae deletion strains, locus YPL241C, strain CIN2, stronger effect = lower value 1.01 | S. cerevisiae deletion strains, locus YPL256C, strain CLN2, stronger effect = lower value 1.07 | S. cerevisiae deletion strains, locus YPR119W, strain clb2, stronger effect = lower value 1.02 | S. cerevisiae deletion strains, locus YPR141C, strain kar3, stronger effect = lower value 1.03 | S. cerevisiae deletion strains, locus YPR163C, strain tif3, stronger effect = lower value 1.02 | S. cerevisiae deletion strains, locus YPR167C, strain met16, stronger effect = lower value 1.03 | S. cerevisiae deletion strains, strain wtn01, stronger effect = lower value 1.02 | S. cerevisiae strains, strain wild type, stronger effect = lower value 1.01

Source: PubChem BioAssay AID1159580 (chemical genetic matrix, 2015)
